The campaign covered roughly 330,000 compounds. About 2,800 (0.85%) were called active.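 How the source made its calls: active means mean inhibition across replicates of 60% or more, whatever share of single replicates reaches that level; inconclusive means some that reach 60%, reason not given; inactive means mean inhibition across replicates below 60%.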 This excerpt belongs to a sample that is enriched for actives.
Assay: inhibitors of MITF-dependent TRPM1 promoter reporter, primary screen, cell-based, SK-MEL-5, single point, luciferase (AID 488899)
Details: SK-MEL-5 TRPM1 promoter luciferase, 24 h; at 12.5 µM; active compounds read high

SMILES	inhibition
CCN(CC)CCNS(=O)(=O)c1ccc(/C=C/C(=O)O)cc1	14.7% (inactive)
CCOc1cc(N2CCOCC2)c(OCC)cc1NC(=O)COc1cccc(Cl)c1	0.482% (inactive)
C[C@@H](NC(=O)c1nc[nH]c1C(=O)N1CCN(C(=O)OC(C)(C)C)CC1)c1ccccc1	-1.66% (inactive)
CN(C(=O)CSc1nncc2ccccc12)C1CCCCC1	-4.81% (inactive)
NC(N)=Nc1nc(-c2ccccc2)c2cc(Cl)ccc2n1	85.2% (active)
CC(=O)NCCNC(=O)c1cc(-c2cccc3ccccc23)nc2ccccc12	9.13% (inactive)
CC(=O)N(C1=C(Cl)C(=O)c2ccccc2C1=O)c1ccc(C(=O)O)cc1	11.6% (inactive)
CN(C)c1ccc(CSc2ccccc2)cc1	-111% (inactive)
CCOC(=O)CCC(NC(=O)c1ccc(CNc2nc3cc(C(F)(F)F)ccc3nc2C(=O)OCC)cc1)C(=O)OCC (stereo unspecified)	3.92% (inactive)
CCOc1nc(NCCN2CCOCC2)nc(Nc2ccc(C)cc2)n1	-2.25% (inactive)
COc1ccc(C(=O)Nc2cccc(NC(=O)c3ccc(OC)cc3OC)n2)c(OC)c1	-13.3% (inactive)
O=c1oc2ccccc2c(=O)c2ccccc12	-0.811% (inactive)
CCN(C(=O)COC(=O)c1c(NC(C)=O)sc(C)c1C)C1CCS(=O)(=O)C1 (stereo unspecified)	11% (inactive)
Cc1cc(C)cc(OCC(=O)NNC(=O)c2cc3ccccc3oc2=O)c1	-14.8% (inactive)
COc1cc(/C=C2\Oc3ccc(C#Cc4ccc(O)cc4)cc3C2=O)cc(OC)c1	73.1% (active)
CNN/C(N=Cc1ccc([N+](=O)[O-])s1)=N\S(=O)(=O)c1cc(C)c(Cl)cc1SCc1ccccc1	24.1% (inactive)
C=CCc1cccc2cc(C(=O)NC3CCCC3)c(=O)oc12	-16% (inactive)
Cc1ccc(-n2nc(N)c3c(=O)oc(N(C)C)nc32)cc1	-8.9% (inactive)
Cc1cc2oc(=O)cc(CN3CCN(Cc4ccccc4)CC3)c2cc1C	-7.61% (inactive)
O=C1CC(N2CCN(C(c3ccccc3)c3ccccc3)CC2)C(=O)N1 (stereo unspecified)	-6.57% (inactive)
CCOC(=O)/C(=N\Nc1ccccc1[N+](=O)[O-])c1csc(Nc2ccccc2)n1	-14.3% (inactive)
O=C1C=C(NS(=O)(=O)c2ccccc2)C(=O)c2ccccc21	65.7% (active)
FC(F)(F)c1cccc(Cc2noc(CN3CCC(N4CCCCC4)CC3)n2)c1	1.26% (inactive)

SMILES	inhibition
CC(C)Nc1nnc(SC(C)C(=O)N(C)C2CCCCC2)s1 (stereo unspecified)	3.93% (inactive)
Cc1ccc(/C=N/NC(=O)C2=NNC(c3ccccc3)(c3ccccc3)C2)c(O)c1	76.5% (active)
Cc1ccc(NC(=S)NC(NC(=O)Cc2cccc3ccccc23)C(Cl)(Cl)Cl)cc1 (stereo unspecified)	36% (inactive)
COC(=O)c1ccc(CN2CCC(CO)(Cc3ccc(OC)cc3)CC2)cc1	-13% (inactive)
O=C(NN=Cc1ccc([N+](=O)[O-])cc1)C1CC1	-20.4% (inactive)
CCCCOc1ccc(C(=O)N/C(=C/C=C/c2ccccc2)C(=O)N2CCOCC2)cc1	0.224% (inactive)
Cc1cccc(C(=O)OC(C)CN2CCN(C)CC2)c1 (stereo unspecified)	-41.9% (inactive)
O=C(CC1Sc2ccccc2NC1=O)NNc1ccc(Cl)c(Cl)c1 (stereo unspecified)	-0.562% (inactive)
COc1cccc2sc3cc(NCC[C@@H]4CCCN4C)ccc3c(=O)c12	-35.6% (inactive)
CCN(CC)S(=O)(=O)c1ccc(N2CCOCC2)c(NC(=O)c2ccc(=O)n(C)n2)c1	2.54% (inactive)
CC(C)CC[n+]1ccn(C2=C([O-])c3ccccc3C(=O)/C2=N\S(=O)(=O)c2ccccc2)c1	91.1% (active)
COc1cc(NC(=O)c2cncc(-c3ccc(C#N)cc3)c2)cc(C(=O)Nc2cccc(C(F)(F)F)c2)c1	71.3% (active)
CCOc1ccc(N/C=C/C(=O)c2cc(OC)c(OC)c(OC)c2)cc1	4.18% (inactive)
O=C(Cn1cnc2ccccc2c1=O)NCC1COc2ccccc2O1 (stereo unspecified)	-4.59% (inactive)
COCCSc1nnc(NC(=O)CCS(=O)(=O)Cc2ccccc2)s1	-6.5% (inactive)
COc1ccccc1NC(=O)CCCc1c[nH]c2ccccc12	-1.28% (inactive)
CCOC(=O)C1=C(c2ccccc2)NC(=S)NC1c1ccc(Cl)cc1 (stereo unspecified)	-19% (inactive)
CCOc1ccc(NC(=O)CSc2ncnc3c2sc2ccccc23)cc1	4.52% (inactive)
Cc1nc(-c2nnc(SCC(=O)Nc3cc(C(F)(F)F)cc(C(F)(F)F)c3)n2C)cs1	6.42% (inactive)
N#CC1(Nc2ccc(-c3ccc(Cl)cc3)cc2)CCCC1	-58.9% (inactive)
Cc1nnc(NC(=O)c2ccc3nccnc3c2)s1	-45.1% (inactive)
N#CCSc1nc(-c2ccccc2)nc2ccc(F)cc12	6.09% (inactive)
Cc1ccc(-c2nnc(-c3ccc(NC(=O)c4cccs4)cc3)o2)cc1	73.5% (active)

SMILES	inhibition
COc1ccccc1-c1nnc2n1N=C(c1ccc(OC(F)F)c(OCC3CC3)c1)CS2	-4.86% (inactive)
CC(C)(C)c1nnc2sc(SCC(O)=C(C#N)c3nc4ccccc4[nH]3)nn2c1=O	-7.27% (inactive)
C=CC1=C(C(=O)O)N2C(=O)[C@@H](NC(=O)/C(=N\OCC(=O)O)c3csc(N)n3)[C@H]2SC1	-2.96% (inactive)
O=C(CCl)Nc1ccc(Sc2ccc(NC(=O)CCl)cc2)cc1	88.6% (active)
CC1CCCCC1NC(=O)/C(C#N)=C/C=C/c1ccccc1[N+](=O)[O-] (stereo unspecified)	87% (active)
CC(C)c1cc(N=O)cc(C(C)C)c1O	-4.28% (inactive)
CCn1c(/C=C/c2ccc([N+](=O)[O-])o2)nc2ccccc2c1=O	75.9% (active)
CC1(C)N=C(N)NC(Nc2ccc(Cl)cc2)=N1	4.8% (inactive)
Cc1cccc(N(C(=O)Cn2nnc(-c3ccc(C)o3)n2)C(C(=O)NC2CCCC2)c2ccncc2)c1 (stereo unspecified)	3.32% (inactive)
Cc1ccc(Cl)cc1N1CCN(C(=O)c2cccc3c(=O)c(C)c(-c4ccccc4)oc23)CC1	9.36% (inactive)
C=CCn1c(=S)[nH]c2scc(-c3ccco3)c2c1=O	1.55% (inactive)
COc1ccc([N+](=O)[O-])cc1N(CC(O)Cn1nnc2ccccc21)S(=O)(=O)c1ccc(C)cc1 (stereo unspecified)	-0.297% (inactive)
O=[N+]([O-])c1cc2ccccc2nc1-c1ccccc1	-2.83% (inactive)
O=C(Nc1ccccc1Cl)/C(Cl)=C(\Cl)S(=O)c1ccccc1 (stereo unspecified)	97% (active)
COc1ccc(C(=O)Nc2ccccc2C(=O)N2CCN(c3ccccc3)CC2)cc1	-1.5% (inactive)
Cc1cc(=O)[nH]c2nnnn12	-4.79% (inactive)
Cc1ccc(S(=O)(=O)N2CCN(C(=O)c3cc(S(=O)(=O)N4CCOCC4)ccc3F)CC2)cc1	3.63% (inactive)
COC(=O)Cn1nc(-c2ccccc2)c2cc(Cl)ccc21	-4.99% (inactive)
O=S(=O)(NCc1ccccc1Cl)c1cnc[nH]1	9.3% (inactive)
CCOc1cc(N2CCOCC2)c(OCC)cc1NC(=O)c1ccc(C)s1	4.27% (inactive)
COc1ccc2c(c1OC)C(=O)OC2Nc1nc(-c2ccccc2)cs1 (stereo unspecified)	68.6% (active)
NS(=O)(=O)c1ccc(CNC(=O)c2ccc(Cl)cc2[N+](=O)[O-])cc1	10.6% (inactive)
O=C(Nc1ccncc1)c1ccc(Cl)c([N+](=O)[O-])c1	-0.779% (inactive)

SMILES	inhibition
O=C(Cn1ccc2cc(S(=O)(=O)N3CCCC3)ccc21)NCc1ccccc1	-7.14% (inactive)
CC1=NNC(=O)C1CCC(=O)N/N=C(\C)c1ccc(Cl)cc1 (stereo unspecified)	2.4% (inactive)
CC(C)OC(=O)c1ccc(NCc2cc(O)ccc2O)cc1Cl	5.02% (inactive)
N#Cc1nc(N)nc(N(c2ccccc2)c2ccccc2)n1	10.4% (inactive)
COc1ccc(-n2c(C)nn(CC3CC3)c2=O)cc1	-0.556% (inactive)
COc1ccccc1N1CCN(S(=O)(=O)c2ccc(Cl)cc2)CC1	8.65% (inactive)
O=C(O)CCCCCNc1ncnc2ccc(Br)cc12	1.66% (inactive)
Cc1cc(C)nc(SCc2ccccc2C#N)n1	4.69% (inactive)
CC(=O)NC(Cc1ccc(F)c(F)c1)C(=O)NC1CCN(C(=O)c2ccc(C)cc2)CC1 (stereo unspecified)	7.52% (inactive)
CCc1ccc(CNC(=O)C2CCN(c3nnc(C)c4c(C)n(-c5ccc(C)cc5)nc34)CC2)cc1	96.1% (active)
COc1ccc(-n2nc3c(N4CCC(C(=O)NCc5ccccc5)CC4)nnc(C)c3c2C)cc1	40.6% (inactive)
CC(C)(C)c1cc(C(=O)N/N=C/c2ccc([N+](=O)[O-])s2)n[nH]1	85.1% (active)
Cc1cccc(NC(=O)c2nc(S(=O)(=O)Cc3ccccc3)ncc2Cl)c1	70.8% (active)
CCN(CC)C(=O)CN(c1cccc([N+](=O)[O-])c1)S(=O)(=O)c1ccccc1	-4.33% (inactive)
N#CC1=C(N)Oc2cc(N)ccc2C1c1ccccc1 (stereo unspecified)	23.5% (inactive)
Cc1ccc(CN2CC(C(=O)N3CCN(S(=O)(=O)c4ccccc4)CC3)CC2=O)cc1 (stereo unspecified)	-1.06% (inactive)
O=C1/C(=C\c2ccc([N+](=O)[O-])cc2)CS(=O)(=O)C/C1=C/c1ccc([N+](=O)[O-])cc1	106% (active)
COc1ccc(C(CCNCc2ccccc2F)c2ccc(F)cc2)cc1 (stereo unspecified)	-10.4% (inactive)
CCCSC(=S)NC1CCS(=O)(=O)C1 (stereo unspecified)	17% (inactive)
Cc1coc2c(O)cc3c(c12)OC1(N2CCCCC2)C(=O)NCCCC31 (stereo unspecified)	77.4% (active)
C/C(=N\NC(=O)Cc1ccc(Cl)cc1)c1ccccn1	80% (active)
CC(=O)N1CC[n+]2c(-c3ccc([N+](=O)[O-])cc3)csc21	-4.65% (inactive)
